Where “and” joins values, the source holds several entries; their conditions need not be identical. Identical values can stand only once. About 64,000 (15%) of roughly 420,000 compounds were called active. About 27% were inconclusive and are not listed. The call rests on the fitted dose curve; in most records, active means well fitted inhibition curve with a large enough effect; inconclusive means small, poorly fitted or top-dose-only effect; inactive means flat fitted curve, though single readings scatter. The list is a sample of the results. A call without a number means that no potency is given here. More than one record can exist for a structure, and the calls need not agree.
Experiment: qHTS for Inhibitors of human tyrosyl-DNA phosphodiesterase 1 (TDP1): qHTS in cells in absence of CPT; further: nearly all actives have a fitted effect of over 55% in size
Settings: DT40 Tdp1-/- hTDP1 cells, no CPT, ATP luminescence, 48 h; activity change, negative = growth inhibition: at 46.2 µM (top of the series)
Outline: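 Cells were dispensed at 400 per well, compounds added by pin tool, plates incubated ≥48 hr at 37 °C, then CellTiter-Glo added for 30 min at room temperature before luminescence reading. Line: DT40 Tdp1-/- complemented with hTDP1; camptothecin omitted.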
Potency means the concentration at half of the fitted maximal effect.

Compound | Potency
CC(NC(=O)CC1SC(N)=NC1=O)c1ccccc1 (stereo unspecified) | inactive
C/C(=N/NC(=O)CCc1ccccc1)c1ccco1 | inactive
CCN(CC(=O)Nc1ccc(NC(C)=O)cc1)C(=O)C1CC(=O)N(Cc2ccc(C)cc2)C1 (stereo unspecified) | inactive
Cc1nc(N)nc(SCc2ccc([N+](=O)[O-])cc2)c1N | 25.9 µM (active)
O=C1CCCN1C(=O)COc1ccc([N+](=O)[O-])cc1 | inactive
CC(C)Nc1nc(NCCOc2ccccc2Cl)c2sccc2n1 | 20.6 µM (active)
COc1ccc(-c2nc3ccccc3n2CCC(C)C)cc1OC | 25.9 µM (active)
Nc1nonc1C(=O)NCCc1ccccc1 | inactive
CNN/C(N=Cc1ccc([N+](=O)[O-])s1)=N\S(=O)(=O)c1cc(C)c(Cl)cc1SCc1ccccc1 | 1.3 µM (active)
CCCCC[C@H]1CN(C2CCCCC2)C(=O)[C@@H]1CC(=O)NCc1ccc(OC)cc1 | 10 µM (active)
O=C1NC[C@@H](c2ccccc2)OC(=O)[C@H](Cc2ccc(F)cc2)CC/C=C/C[C@H]1CC(=O)N(CCO)Cc1ccccc1 | 14.6 µM (active)
CCc1ccccc1NC(=O)c1cccs1 | inactive
COc1ccc(CN2CCCC(N3CCc4ccccc4C3)C2)c(O)c1 (stereo unspecified) | inactive
CC(=O)Cn1cnc2c(cnn2-c2ccccc2)c1=O | inactive
CCc1ccccc1NC(=O)Cc1cn(C)c2ccccc12 | inactive
CCOC(=O)c1c(NC(=O)CSc2nccc(=O)[nH]2)sc(C)c1C | inactive
COc1cccc(OC)c1C(=O)N1CCN(Cc2cccnc2)CC1 | inactive
COc1ccc(NC(=O)C2COc3ccccc3O2)cc1 (stereo unspecified) | inactive
COc1ccc(-n2c(-c3ccc(Cl)cc3)n[nH]c2=S)c(OC)c1 | inactive
O=C1COc2ccc(C(=O)COC(=O)CCOc3ccccc3)cc2N1 | inactive
COC(=O)C1=C[C@@H](C(=O)OC)[C@@H]2C3=C(C(=O)[C@]2(C)NC(=O)c2ccccc2)[C@H](C)n2c(=O)n(C)c(=O)n2[C@@H]3C1 | inactive
CN1CCn2cnc(C(=O)NCC(=O)OC(C)(C)C)c2C1=O | inactive

Compound | Potency
CC1CC(C)CN(S(=O)(=O)c2cccc(C(=O)N3C(=O)c4cccc(N)c4C3=O)c2)C1 (stereo unspecified) | inactive
C=CCNC(=O)c1ccc(C)c(Br)c1 | inactive
CC12CCC(C(=O)N(CCC#N)CCC#N)(CC1=O)C2(C)C (stereo unspecified) | inactive
Cc1cc(-c2n[nH]c(=S)n2/N=C/C(Br)=C/c2ccccc2)n[nH]1 | 2.06 µM (active)
Cc1c(NC(=O)C(C)Oc2cccc(Cl)c2)c(=O)n(-c2ccccc2)n1C (stereo unspecified) | inactive
O=C(Nc1ccc2c(c1)C(=O)OC2)Nc1cccc2ccccc12 | inactive
CCN(c1ccccc1)S(=O)(=O)c1ccc(OCC(=O)N2CCCC2)cc1 | inactive
CCCCn1c(N)c(N(CC(C)C)C(=O)CN(C)S(=O)(=O)c2ccc(F)cc2)c(=O)[nH]c1=O | inactive
Cc1cc(NC(=O)CSc2nnc(-c3ccc(Cl)s3)o2)no1 | 16.4 µM (active)
O=C(Nc1ccc(CN2CCOCC2)cc1)c1cc(Cl)ccc1Cl | inactive
O=C(COC(=O)c1cc([N+](=O)[O-])ccc1NCc1ccccc1)NC1CCCCC1 | inactive
O=C(COC(=O)COc1ccccc1F)Nc1cccc(S(=O)(=O)N2CCCCC2)c1 | inactive
COCCNC(=O)CSc1c(C)cnc2c1c(=O)n(C)c(=O)n2C | inactive
COc1ccc(S(=O)(=O)N2CCOCC2)cc1C(=O)NC1CCCCC1 | inactive
C/C(CC(=O)Nc1cccc(C(F)(F)F)c1)=N\NC(=O)C(=O)NCC(C)C | inactive
Cc1cc(C(=O)Nc2c(C)n(C)n(-c3ccccc3)c2=O)cs1 | inactive
CC1CCCC(NC(=O)CN2CCN(Cc3ccc(Cl)cc3)C2=O)C1C (stereo unspecified) | 23.1 µM (active)
CC(=O)NN=C(C)c1ccc(NC(=O)C2CC2)cc1 | inactive
Cc1cccc(/C=N/NC(=O)CNc2cccc3ccccc23)n1 | 13 µM (active)
O=C(Nc1ccccc1Cl)N1CCC(CN2CCCCC2)CC1 | inactive
COc1ccc(NC(=O)C2Cc3c(-c4ccc5c(c4)OCO5)ccnc3O2)cn1 (stereo unspecified) | 4.61 µM (active)
COc1ccc(C2OC(=O)CC2C(=O)NC(C)C)cc1 (stereo unspecified) | inactive

Compound | Potency
O=C(COC(=O)CCc1nc2ccccc2c(=O)[nH]1)Nc1ccc(N2CCOCC2)cc1 | inactive
CC(=O)CC[C@@H](C)O[C@@H]1OC(C)[C@H](O)CC1O (stereo partly specified) | inactive
CCOc1ccc2[nH]c(C(=O)N/N=C/c3cccc(OC)c3OC)cc2c1 | 16.4 µM (active)
CC(=O)c1cccc(NC(=O)N2CCCC2C(=O)NCCC(C)C)c1 (stereo unspecified) | inactive
C=CCn1c(=S)[nH]c2nc3c(cc2c1=O)COC(C)(C)C3 | inactive
Cc1ccc(-c2noc(-c3nnn(-c4cccc(C(F)(F)F)c4)c3N)n2)cc1 | inactive
CC(=O)c1c(C)n(S(=O)(=O)c2ccc(Cl)cc2)c2ccc(NS(=O)(=O)c3ccc(Cl)cc3)cc12 | 14.6 µM (active)
CCCC(=O)Nc1cc2nn(-c3ccccc3)nc2cc1C | inactive
CC(=O)O[C@]1(C(C)=O)CC[C@H]2[C@@H]3C=C(C)C4=CC(=O)CC[C@]4(C)[C@H]3CC[C@@]21C | inactive and 23.1 µM (active)
COc1cc(OC)cc(-c2nc3nc(C)c(CCC(=O)Nc4ccc(C)cc4)c(C)n3n2)c1 | inactive
Cc1ccccc1NC(=O)Cn1c(=O)n(Cc2ccco2)c(=O)c2ccc(C(=O)NC3CCCC3)cc21 | inactive
Cc1cccc(C(=O)NCC(=O)OCC(=O)N(C)CC(=O)Nc2ccccc2Cl)c1 | inactive
O=C(CSc1nnc(-c2ccncc2)n1-c1ccccc1)Nc1ccc(Cl)c(Cl)c1 | inactive
COCC(=O)Nc1c(I)c(C(=O)NCC(O)CO)c(I)c(C(=O)N(C)CC(O)CO)c1I (stereo unspecified) | inactive
CCOC(=O)c1c(NC(=O)/C=C/c2ccco2)sc(C)c1C | inactive
O=C(Nc1ccc(-c2cscn2)cc1)C1CCCN(Cc2ccc(CO)o2)C1 (stereo unspecified) | inactive
COc1cccc(N2C(=O)CC(N3CCN(S(=O)(=O)c4ccccc4)CC3)C2=O)c1 (stereo unspecified) | inactive
Cc1[nH]c2ccccc2c1C(=O)CN1CCCC(C)C1 (stereo unspecified) | inactive
CCc1ccc(S(=O)(=O)Nc2cc3c(cc2N2CCCCC2)n(C)c(=O)c(=O)n3C)cc1 | inactive
O=S(=O)(Nc1cccc(Oc2ccc(Cl)cc2)n1)c1ccc(F)cc1 | inactive
CCCc1nnc(NC(=O)CCC(=O)NC2CC2)s1 | inactive
CCN(CC)CCN1C(=O)C2C(C(=O)Nc3ccc(Br)cc3)C3C=CC2(O3)C1C(=O)NC1CCCCC1 (stereo unspecified) | inactive
